# Results reported in PubChem BioAssay.
# A number with no mark means an inactive call. How the calls were made is not given here.
# Target: Pantothenate synthetase (Mycobacterium tuberculosis (strain ATCC 25618 / H37Rv)) (UniProt P9WIL5)
# Test: Coupled enzyme confirmation of inhibitors against recombinant Mtb PanC (AID 375);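 further: 0% = full reaction with vehicle and 100% = no enzyme background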
# Settings: coupled enzyme assay; at 10 µM, active compounds read high
# Sequence of Pantothenate synthetase (Mycobacterium tuberculosis (strain ATCC 25618 / H37Rv)) (P9WIL5 whole entry, looked up): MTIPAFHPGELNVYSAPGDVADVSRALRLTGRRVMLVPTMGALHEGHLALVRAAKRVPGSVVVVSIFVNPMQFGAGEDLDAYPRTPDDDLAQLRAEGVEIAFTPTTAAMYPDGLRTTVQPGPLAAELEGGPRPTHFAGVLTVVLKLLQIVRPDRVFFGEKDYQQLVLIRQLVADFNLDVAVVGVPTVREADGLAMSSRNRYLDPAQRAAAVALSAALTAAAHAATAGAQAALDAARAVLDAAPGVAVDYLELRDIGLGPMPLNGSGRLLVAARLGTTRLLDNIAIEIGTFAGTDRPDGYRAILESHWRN
row,Compound,inhibition [%]
1,Cc1cc2oc(=O)cc(C)c2c(=O)o1,4
2,COCCNS(=O)(=O)c1cc(F)ccc1OC,0
3,CCC(C)(C)NC(=O)C(c1ccco1)N(C(=O)Cn1nnc2ccccc21)c1ccc2c(c1)OCO2 (centres undefined),0
4,O=C(Nc1ccccc1C(=O)NCC1CCCO1)c1ccco1 (centres undefined),1
5,CCC(=O)N1Cc2ccccc2-c2ccccc2C1=O,0
6,CN(C(=O)COc1cc(=O)n(C)c2ccccc12)c1ccc(Br)cc1,0
7,CCO/C([O-])=N/c1c[n+](N2CCOCC2)no1,0
8,O=S(=O)(NCCSc1ccccc1)c1cccs1,0
9,O=C1OCc2cc(NC(=O)C3CCCO3)ccc21 (centres undefined),5
10,COc1ccc(OCc2nc(N)nc(Nc3cccc(C)c3C)n2)cc1,1
11,O=C(Cn1nnc(-c2cccc(C(F)(F)F)c2)n1)NC(=O)NCc1ccco1,0
12,CC(C)(C)OC(=O)N1CC(O)CC1C(=O)OCC(=O)c1ccc(Cl)cc1 (centres undefined),0
13,COc1ccccc1C(=O)NCCc1nc2ccccc2n1C,1
14,Cc1nc2ccc(S(=O)(=O)NCC(=O)O)cc2s1,4
15,COc1cccc(C(=O)Nc2ccc(NC(=O)C(C)(C)C)cn2)c1,0
16,Cc1cc(SCC(N)=O)nc(SCC(=O)c2ccccc2)n1,0
17,Cc1c(NS(=O)(=O)c2ccc3c(c2)n(C)c(=O)n3C)c(=O)n(-c2ccccc2)n1C,2
18,COc1ccccc1NC(=O)NC1(C(=O)N2CCC(O)CC2)CCCCC1,0
19,O=C(O)CC(C(=O)Nc1cccc(C(F)(F)F)c1)C1CCCO1 (centres undefined),1
20,Cn1c(=O)oc2cc(S(=O)(=O)NCCC(=O)N3CCc4ccccc4C3)ccc21,0
21,c1ccc(-c2noc(-c3cccnc3)n2)nc1,0
22,COc1ccc(S(=O)(=O)Nc2ccccc2SC)cc1C,0
23,CCCCc1noc2c1/C(=N\O)CC(c1ccccc1)C2 (centres undefined),3
24,O=c1[nH]c(Nc2ccccc2)cc2ccccc12,0
25,COc1ccc(Br)cc1-c1noc(-c2ccccc2)n1,4
26,O=C(Cn1nc(-c2ccc3c(c2)OCCO3)ccc1=O)Nc1ccc(N2CCOCC2)cc1,0

row,Compound,inhibition [%]
1,O=C(C1CCCN(S(=O)(=O)c2cccc3nonc23)C1)N1CCC(Cc2ccccc2)CC1 (centres undefined),3
2,CCOC(=O)c1cc2c(=O)n3ccccc3nc2n(Cc2ccccc2)c1=N,0
3,CC(=O)OCC1=C(C(=O)O)N2C(=O)[C@@H](NC(=O)Cc3cccs3)[C@H]2SC1,0
4,CC(C)(Oc1ccc(Cl)cc1)C(=O)NC1CCSC1=O (centres undefined),0
5,COc1ccc(-n2ncc3c(NCc4ccc5c(c4)OCO5)ncnc32)cc1,0
6,Cc1nnc(SCc2cccc(Oc3ccccc3)c2)n1N,0
7,Cc1[nH]c2ccc(F)cc2c(=O)c1SC(F)(F)C(F)C(F)(F)F (centres undefined),1
8,COC(=O)C1=C(N)Oc2cc(C)n(Cc3ccncc3)c(=O)c2C1c1cccnc1 (centres undefined),0
9,Cc1nc(C)c(C(=O)C2=C(O)C(=O)N(CCCn3ccnc3)C2c2ccccc2)s1 (centres undefined),1
10,CCOC(=O)C1=C(C)N=C2SCCC(=O)N2C1c1cc(Br)ccc1OC (centres undefined),5
11,CC(=O)Nc1nc(-c2ccccc2)nc(C)c1C(C)=O,1
12,CCCNS(=O)(=O)c1ccc(OCC(=O)NCc2ccc3c(c2)OCO3)cc1,2
13,CCC1C(=O)N=C(SCC(=O)Nc2cccc3ccccc23)NC1=O (centres undefined),0
14,CCOC(=O)c1c(COC(=O)c2ccco2)nc2ccccc2[n+]1[O-],0
15,CCCc1cc(-n2ccnc2)n2c(nc3ccccc32)c1C#N,0
16,O=c1oc2ccccc2c2nccnc12,0
17,c1ccc(-n2cnc3cc(NCc4ccccn4)ccc32)cc1,0
18,Cc1oc2c(CN3CCCC3)c(O)ccc2c(=O)c1-c1ccccc1,0
19,CCSc1nnc(NC(=O)CSc2ncccn2)s1,0
20,O=C(OCn1nnc2ccccc2c1=O)c1cc2ccccc2o1,2
21,Cc1ccc2nc(C3CCN(CC(=O)N4CCCCCC4)CC3)[nH]c2c1,0
22,COC(=O)C1C2C=CC3(CN(CC4CCCO4)C(=O)C13)O2 (centres undefined),0
23,Cc1ccsc1C(C(=O)NC1CCCCC1)N(C(=O)Cc1cccs1)C1CC1 (centres undefined),0
24,COc1ccc(CN(CC(=O)NCc2ccco2)C(=O)CCC(=O)Nc2nccs2)cc1,0
25,CC1C(O)=C(c2nc3ccccc3[nH]2)C(=N)N1c1ccccc1 (centres undefined),9
26,O=C(CN(C1CCCCC1)S(=O)(=O)c1ccccc1)NCc1cccnc1,0

row,Compound,inhibition [%]
1,COC(=O)c1sc(S(=O)(=O)N2CCN(c3ccccc3)CC2)c(C(=O)OC)c1C,10
2,CCCCCC(=O)O[C@]1(C(C)=O)CC[C@H]2[C@@H]3CCC4=CC(=O)CC[C@]4(C)[C@H]3CC[C@@]21C,0
3,COc1ccc(Cn2nnnc2C(c2cc3cc(C)cc(C)c3[nH]c2=O)N2CCOCC2)cc1 (centres undefined),0
4,Cc1nnc(N2C(=O)c3oc4ccccc4c(=O)c3C2c2ccco2)s1 (centres undefined),2
5,CCC(=O)N(CCCN(C)C)c1nc(-c2cc(OC)ccc2OC)cs1,6
6,CC(=O)Nc1ccc2c(c1)nc(CCNC(=O)c1ccccc1)n2C,0
7,O=c1oc2ccccc2c(O)c1CN1CCCCC1,0
8,OC(CN1CCN(c2ccccn2)CC1)Cn1c2ccccc2c2ccccc21 (centres undefined),0
9,COc1ccc(OC)c(S(=O)(=O)Nc2ccccc2SC)c1,3
10,CN(C)S(=O)(=O)c1cccc(C(=O)Nc2cccnc2)c1,0
11,O=C(CCCn1ncn2c(cc3occc32)c1=O)N1CCc2ccccc2C1,6
12,Cc1nnc(NC(=O)c2ccco2)s1,5
13,CCSc1nnc(NC(=O)c2nn(C(C)C)c(=O)c3ccccc23)s1,1
14,CCOc1ccc(NC(=O)c2ccncc2)cc1,0
15,CCN(CC)CCN1C(=O)C(=O)/C(=C(/O)c2c(C)[nH]c(C(=O)OC)c2C)C1c1ccco1 (centres undefined),0
16,c1ccc2c(c1)CNc1ccccc1C2,0
17,O=c1[nH]cnc2c1C1(CCCC1)Cc1ccccc1-2,0
18,Cn1c(=O)c2c(nc(N3CCCCC3)n2CCSc2nc3ccccc3o2)n(C)c1=O,8
19,O=C1NC2(Nc3ccccc31)C(=O)Nc1ccccc12 (centres undefined),0
20,CC(CN(C)Cc1ccccc1)OC(=O)c1ccc2c(c1)OCCO2 (centres undefined),0
21,Cc1ccc(-c2noc(CCC(=O)NC3CCCc4ccccc43)n2)cc1 (centres undefined),2
22,O=C(NCc1cccs1)C1CC(=O)N(c2ccccc2)C1 (centres undefined),0
23,CCC(C)NC(=O)c1cc(-c2ccc(OC)cc2)on1 (centres undefined),0
24,c1ccc2c3nnc4n(c-3nc2c1)CCCS4,1
25,COc1cccc(C(=O)n2cnnc2N)c1OC,4
26,O=C(Cn1cnc2c(nnn2-c2ccc(F)cc2)c1=O)NCc1ccco1,0

row,Compound,inhibition [%]
1,O=C(NC1CCCCC1NC(=O)c1ccco1)c1ccco1 (centres undefined),0
2,C=CCNC(=O)c1cccc(Br)c1,8
3,CC(NC(=O)COc1ccccc1)C(=O)NC1=NCCS1 (centres undefined),0
4,COCCOC(=O)C1=C(C)Nc2ncnn2C1c1ccc(F)cc1 (centres undefined),0
5,CCCCCCn1c(CN2CCCC(C)C2)nc2c1c(=O)n(C)c(=O)n2C (centres undefined),6
6,Cc1cn(C2CC3OCC3O2)c(=O)[nH]c1=O (centres undefined),0
7,CCOc1cccc(Oc2ccc(C(F)(F)F)cn2)c1,0
8,CN1CCN(C2=Nc3cc(Cl)ccc3Nc3ccccc32)CC1,8
9,CN(C)C(=O)CN(c1ccc(F)c(Cl)c1)S(C)(=O)=O,5
10,COc1ccccc1OCC(=O)NCC1CCCCC1,0
11,Nc1nc2n(n1)C(c1cccc(Br)c1)CC(c1ccccc1)N2 (centres undefined),0
12,Cc1nc2c(C(=O)O)cnn2c(C)c1Cc1ccccc1F,0
13,Cc1nn(C(=O)c2ccoc2C)c(N)c1-c1ccccc1,2
14,CCN(CC)c1nc2cc(OC)ccc2cc1C#N,0
15,O=C(CSc1nc2ccccc2c(=O)n1CCC(=O)N1CCCCC1)NCc1ccccc1,0
16,Cc1ccc(S(=O)(=O)N2CCOCC2)cc1C(=O)Nc1ccc(-c2cn3ccsc3n2)cc1,3
17,Cc1ccccc1CS(=O)(=O)Cc1ccc(C(=O)NCCCN2CCOCC2)o1,0
18,COc1ccccc1C(=O)N1CCN(C(=O)COc2cccc(C)c2)CC1,3
19,CN1CCN(C(=O)NC2CCCN2S(=O)(=O)c2ccc(Cl)cc2)CC1 (centres undefined),0
20,CCN1CCN(c2nc3c(C)cccn3c(=O)c2/C=C(\C#N)S(=O)(=O)c2ccccc2)CC1,0
21,COc1ccc(Br)cc1C1N2CC3(C)CN1CC(C)(C2)C3=O (centres undefined),0
22,Cc1ccc2c(c1)CCCN2C(=O)Nc1ccc2c(c1)OCO2,2
23,CC1CCN(S(=O)(=O)c2cccc(C(=O)Nc3ccccn3)c2)CC1,0
24,CCOCCn1c(CN2CCC(Cc3ccccc3)CC2)nc2c1c(=O)n(C)c(=O)n2C,0
25,Cc1ccc(CSC2=NCCN2C(=O)c2ccco2)cc1,0
26,CCCCCc1c(O)nc(SCC(=O)NCC2CCCO2)[nH]c1=O (centres undefined),6
